Experimental data as given in the supplement of paper PMC10646978.
± gives the standard deviation.

Key:
Settings in all cases: modulator concentration 10 µM
[1] = system: RAW-Dual (murine macrophage reporter line); assay: NF-kB reporter (SEAP) activity fold change vs agonist alone; higher = enhanced NF-kB activity
Outline: (§1)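 RAW-Dual murine macrophage reporter cells were plated at 50 000 per well in 384-well plates, pin-transferred compound to 10 μM final, and pre-incubated for 1 hour at 37 °C before a PRR agonist was added and the cells incubated overnight. NF-κB activity was read from supernatant SEAP with QUANTI-Blue at 620 nm absorbance, and IRF activity from Lucia luciferase with QUANTI-Luc by luminescence. Each signal was expressed as fold change by dividing by the mean agonist-only control on the same plate. Two replicate plates were averaged, with errors obtained by propagation.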

[2] = system: RAW-Dual (murine macrophage reporter line); assay: IRF reporter (Lucia luciferase) activity fold change vs agonist alone; higher = enhanced IRF activity
Outline: as §1

[3] = system: RAW-Dual (murine macrophage reporter line); assay: viability score (confluency relative to resting cells, overnight) (fraction); higher = more viable, active = viable (0.7 or more)
Outline: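 Compound was added at a final 10 μM to RAW-Dual macrophages in 384-well plates and left overnight. Confluency was imaged with IncuCyte, and two masks were generated in IncuCyte software over all imaged wells. Each viability score is confluency relative to resting cells, and a compound met the cutoff only when both masks were above 70% of resting cells.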

[4] = agonist: CpG ODN 1826 0.5 ug/mL

SMILES | NF-kB reporter [1, 4] | NF-kB reporter ([1]; agonist: LPS 0.1 ug/mL) | NF-kB reporter ([1]; agonist: MPLA […]) | IRF reporter ([2]; agonist: 3'3'-cGAMP 10 ug/mL) | IRF reporter ([2]; agonist: LPS 0.1 ug/mL) | IRF reporter ([2]; agonist: MPLA […]) | viability score [3]
O=C(Cc1ccc(NC(=O)c2ccc(OC(F)(F)F)cc2)cc1)NCC(F)(F)F | 1.22 ± 0.094 | 1.04 ± 0.12 | 0.994 ± 0.031 | 0.984 ± 0.055 | 1.03 ± 0.077 | 1.04 ± 0.18 | 0.999 (active)
Cc1nc2ccc(CN(C)c3ccc(C(=O)N[C@@H](CCC(=O)O)C(=O)O)s3)cc2c(=O)[nH]1 | 1.28 ± 0.1 | 1.03 ± 0.052 | 1.18 ± 0.1 | 0.863 ± 0.042 | 1.09 ± 0.063 | 1.07 ± 0.12 | 1 (active)
CCOc1cc([C@@H](CS(C)(=O)=O)N2C(=O)c3cccc(NC(C)=O)c3C2=O)ccc1OC | 2.72 ± 0.66 | 0.969 ± 0.058 | 1.69 ± 0.15 | 1.01 ± 0.048 | 1.05 ± 0.12 | 1.14 ± 0.15 | 0.977 (active)
COC(=O)C1=C(C)NC(=O)CC1c1ccc(Cl)c(Cl)c1 (configuration not stated) | 0.982 ± 0.075 | 0.801 ± 0.065 | 0.957 ± 0.094 | 1.06 ± 0.036 | 1.16 ± 0.15 | 1.23 ± 0.19 | 1.01 (active)
NCC1OC(OC2C(CO)OC(OC3C(O)C(N)CC(N)C3OC3OC(CN)C(O)C(O)C3N)C2O)C(N)C(O)C1O.O=S(=O)(O)O (configuration not stated) | 1.21 ± 0.096 | 1.01 ± 0.074 | 1.13 ± 0.12 | 0.993 ± 0.031 | 1.22 ± 0.12 | 1.29 ± 0.18 | 1.02 (active)
CC1CCN(C2=NC(=O)C(=Cc3cccc4ccccc34)S2)CC1 | 1.06 ± 0.087 | 0.987 ± 0.076 | 0.954 ± 0.057 | 0.963 ± 0.05 | 1.54 ± 0.23 | 1.2 ± 0.18 | 1.01 (active)
CCc1c(C)[nH]c2c1C(=O)C(CN1CCOCC1)CC2.Cl (configuration not stated) | 0.108 ± 0.0046 | 0.221 ± 0.024 | 0.714 ± 0.042 | 0.752 ± 0.039 | 1.5 ± 0.24 | 1.4 ± 0.43 | 0.855 (active)
CN1C(=O)OC(C)(C)C1=O | 1.01 ± 0.12 | 1.09 ± 0.075 | 1.05 ± 0.03 | 1.04 ± 0.17 | 1.01 ± 0.14 | 0.957 ± 0.22 | 1 (active)
CCc1ccc2nc(NCCCN3CCOCC3)sc2c1 | 0.924 ± 0.057 | 1.02 ± 0.083 | 0.971 ± 0.058 | 0.866 ± 0.04 | 1.19 ± 0.27 | 1.3 ± 0.34 | 0.99 (active)
COC(=O)C1=CN(CC2CCCO2)C=C(C(=O)OC)C1c1cccc(OC)c1 (configuration not stated) | 1.36 ± 0.25 | 0.859 ± 0.065 | 1.29 ± 0.13 | 0.943 ± 0.034 | 0.947 ± 0.045 | 0.879 ± 0.13 | 0.994 (active)
COc1ccc([C@@H]2Sc3ccccc3N(CCN(C)C)C(=O)[C@@H]2OC(C)=O)cc1.Cl | 0.958 ± 0.074 | 1.02 ± 0.053 | 1.21 ± 0.064 | 0.969 ± 0.15 | 0.997 ± 0.11 | 1.05 ± 0.1 | 0.985 (active)
CCCOc1ccc(C(=O)OCCN(CC)CC)cc1N.Cl | 0.857 ± 0.14 | 1.03 ± 0.1 | 0.928 ± 0.077 | 1.01 ± 0.044 | 1.2 ± 0.19 | 1.44 ± 0.15 | 1 (active)
NC(=O)c1ncn(C2OC(CO)C(O)C2O)n1 (configuration not stated) | 1.17 ± 0.089 | 1.16 ± 0.058 | 1.04 ± 0.03 | 1.02 ± 0.075 | 0.951 ± 0.11 | 0.922 ± 0.072 | 0.999 (active)
Cc1cccc(N=c2scc(-c3ccc([N+](=O)[O-])cc3)n2-c2cccc(C)c2C)c1C | 0.863 ± 0.065 | 1.04 ± 0.078 | 0.906 ± 0.054 | 0.864 ± 0.029 | 1.37 ± 0.088 | 1.11 ± 0.16 | 1 (active)
CC(C)N(C)CCOC(=O)C(C)(c1ccccc1)c1ccccc1 | 0.583 ± 0.047 | 1.03 ± 0.068 | 0.957 ± 0.11 | 0.902 ± 0.069 | 1.09 ± 0.12 | 0.965 ± 0.17 | 0.322 (inactive)
CNCC[C@@H](Oc1ccccc1C)c1ccccc1.Cl | 0.744 ± 0.079 | 0.996 ± 0.05 | 1.26 ± 0.085 | 1.02 ± 0.11 | 0.95 ± 0.041 | 0.792 ± 0.16 | 0.958 (active)
O=C(NC1CCC(Oc2ncc(F)cn2)CC1)c1cccc(F)c1 (configuration not stated) | 0.976 ± 0.084 | 1.01 ± 0.079 | 0.913 ± 0.079 | 1.01 ± 0.064 | 1.08 ± 0.088 | 1.04 ± 0.27 | 1.01 (active)
Cc1ccccc1N=Nc1ccc(NC(=O)c2ccnn2C)c(C)c1 | 1.12 ± 0.21 | 1.06 ± 0.086 | 0.946 ± 0.077 | 0.98 ± 0.039 | 1.21 ± 0.15 | 1.25 ± 0.21 | 1.01 (active)
CC1=NN(c2ccc(S(N)(=O)=O)cc2)C(=O)C1=Cc1ccc(C)s1 | 1.09 ± 0.074 | 1.08 ± 0.072 | 1.33 ± 0.14 | 0.868 ± 0.033 | 1.86 ± 0.15 | 1.54 ± 0.14 | 0.981 (active)
CC(=O)Nc1ccc(NC(=S)NC(=O)C=Cc2ccc(Cl)cc2Cl)cc1 | 0.64 ± 0.05 | 0.741 ± 0.059 | 0.933 ± 0.095 | 0.428 ± 0.031 | 1.33 ± 0.12 | 1.3 ± 0.22 | 1 (active)
CN1CCc2c(sc3[nH]c(=S)n(CCc4ccccc4)c(=O)c23)C1 | 0.753 ± 0.063 | 0.814 ± 0.042 | 0.967 ± 0.11 | 0.778 ± 0.042 | 1.28 ± 0.083 | 1.39 ± 0.17 | 1.01 (active)
CCOC(=O)Nc1ccc(NCc2ccc(F)cc2)nc1N.O=C(O)/C=C/C(=O)O | 1.21 ± 0.16 | 1.3 ± 0.34 | 0.885 ± 0.05 | 0.678 ± 0.043 | 1.3 ± 0.23 | 1.12 ± 0.09 | 0.977 (active)
O=C(Nc1ccc([N+](=O)[O-])cc1Br)C1CC12CCC2 (configuration not stated) | 0.957 ± 0.074 | 0.83 ± 0.068 | 1.05 ± 0.13 | 1.03 ± 0.049 | 1.39 ± 0.27 | 1.55 ± 0.38 | 1.02 (active)
CC/C(=C(\c1ccccc1)c1ccc(OCCN(C)C)cc1)c1ccccc1.O=C(O)CC(O)(CC(=O)O)C(=O)O | 0.808 ± 0.064 | 0.859 ± 0.053 | 1.09 ± 0.11 | 0.963 ± 0.048 | 1.32 ± 0.076 | 1.38 ± 0.12 | 1.02 (active)
O=C(NCc1cccc(Cl)c1)c1cnc2n(c1=O)CCS2 | 1.03 ± 0.11 | 1.02 ± 0.1 | 0.974 ± 0.054 | 0.976 ± 0.035 | 1.04 ± 0.054 | 1.09 ± 0.19 | 0.999 (active)
Cc1cccc(OCC(=O)Nc2cccc([N+](=O)[O-])c2)c1C | 0.982 ± 0.16 | 1.17 ± 0.14 | 1.03 ± 0.11 | 0.947 ± 0.028 | 1.21 ± 0.23 | 1.24 ± 0.21 | 0.974 (active)
